Screens (PubChem BioAssay)
Pf Dd2 growth = inhibitors of Plasmodium falciparum Dd2 growth | actives 4.3% (n = 120,000) | AID 1347417 | P. falciparum Dd2 growth, SYBR Green, 72 h | Potency, µM (doses to about 28.9 µM), hits mostly inhibitors; active = well fitted inhibition curve with a large enough effect; note: nearly all actives have a fitted effect of over 65% in size
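Readout: SYBR Green fluorescence, 485 nm excitation, 535 nm emission, after ~16 h lysis at 37C. Before that, Dd2-infected red cells (2.5% hematocrit) grew 72 h with compound, 29 uM top final concentration.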
Hits are given with their value; i = inactive; [ ] = dose if it differs, or a comment. Shown is part of a subset that was picked to be rich in hits.

SMILES	Pf Dd2 growth
CN1CCN(c2ccc3ncc(Nc4ccccc4F)n3n2)CC1	i
COc1ccc(NC(=O)C(NC(=O)/C=C\c2ccc3c(c2)OCO3)c2ccccc2)cc1 (stereo not drawn)	10µM
CC(C)n1cc2cc(C(=O)N3CCN(c4ccc(F)cc4)CC3)sc2c1	i
CN(C)c1ccc(C(CNC(=O)COc2ccccc2)N2CCOCC2)cc1 (stereo not drawn)	i
CC1CCN(c2nc3c(S(=O)(=O)c4ccccc4)nnn3c3ccsc23)CC1	i
COc1ccc(CNC(=O)c2cnn(-c3ccc(OC)cc3)c2C2CCN(C(=O)OC(C)(C)C)CC2)cc1	i
Cc1ccc(OCC(=O)Nc2c(C(=O)c3ccccc3)oc3ccccc23)cc1C	i
CC(=O)N1CCC(C(=O)N[C@@H]2COCC[C@@H]2OCc2ccccc2)CC1	i
COCc1nc(C2CC(N)C2)cc(N2CCC(NS(C)(=O)=O)CC2)n1 (stereo not drawn)	i
CCCCc1ccc(NC(=O)c2ccc(=O)n(Cc3cccc(C)c3)c2)cc1	i
COC1CN(C2CCN(C(=O)c3ccoc3)CC2)C12CCOCC2 (stereo not drawn)	i
O[C@H]1CC[C@@H](Cc2cc(-c3ccc(F)cc3)on2)O[C@@H]1CNC1CCNCC1	i
COCC(=O)Nc1cc(C(=O)N2CCN(C(C)=O)CC2)c2c(c1)ncn2Cc1ccc(F)cc1	i
CCOC(=O)c1cnc2c(ccc3ccccc32)c1Nc1ccc(C(C)=O)cc1	5µM
O=C(CC1N=C2c3ccccc3N=C(SCc3cccc(F)c3)N2C1=O)NCc1cccs1 (stereo not drawn)	i
CCOc1ccc(NC(=O)c2oc3ccccc3c2NC(=O)COc2cccc(OC)c2)cc1	i
O=C(Nc1ccc(Cl)cc1)c1nc2c(o1)CCN(Cc1cnc[nH]1)CC2	i
COC[C@]1(O)CCN(S(=O)(=O)c2cccc(C(=O)O)c2)CC1(C)C	i
Cc1nc(-c2cccc(Cl)c2)n(CC(=O)NC(C)C)c(=O)c1CCO	i
Cc1cc2ncc(C(=O)NC3CC3)cn2n1	i
Cc1cccc(C)c1NC(=O)CN1C(=O)NC2(CCOCC2)C1=O	i
CNCc1ccccc1-c1ccccc1	11.2µM
CCOc1cccc(CC(=O)NCc2ccc3c(c2)CCN3C(C)=O)c1OCC	i
Cn1c(C(=O)NCc2ccoc2)nc2nc(-c3ccccc3)c(Cl)cc21	i
CC(C)CCN1CCCC2(C1)C(=NC1CCCC1)NC(=O)N2c1cc(F)cc(F)c1 (stereo not drawn)	10µM
SMILES	Pf Dd2 growth
O=C1CCCN1CCC1CCN(Cc2cccc(OCC(O)CN3CCOCC3)c2)CC1 (stereo not drawn)	i
Cc1ccc(-n2c(C3CCN(C(=O)c4ccccc4F)CC3)n[nH]c2=O)cc1	i
CNC(=O)[C@@H]1C[C@H](n2cc(CNC(=O)Nc3cccc(Cl)c3)nn2)CN1	i
CC[C@H]1CN(C(=O)Nc2cccc(OC)c2)CC[C@H]1CC(=O)N(C)CCC#N	i
CCn1ccnc1CN1CCCC(CNC(=O)c2cccc(OC)c2OC)C1 (stereo not drawn)	i
CC(=O)NC1(C)CCN(Cc2ccc(-c3cccc4ncccc34)cc2)C1 (stereo not drawn)	i
O=C(Nc1sc2c(c1C(=O)Nc1ccccc1Cl)CCCC2)c1ccccc1F	i
COc1ccc(C(=O)Nc2ccc3n(c2=O)C[C@H]2C[C@@H]3CN(S(=O)(=O)c3ccc(OC)cc3)C2)cc1	i
CCOc1ccccc1C(=O)N1CC2CC(C1)[C@H]1CCCC(=O)N1C2 (stereo partly drawn)	i
C[S+](=O)([O-])N1CC2(CCN(Cc3ccc(Cl)cc3)CC2)Cc2ccccc21	i
CC(C)NC(=O)N1CNC(=O)C12CCN(C(=O)c1ccccc1)CC2	i
O=C(NCc1cccs1)c1csc(N2CCN(c3ccc(F)cc3)CC2)n1	i
Cc1noc(-c2ccn3c(CNC(=O)C(C)c4ccccc4)nnc3c2)n1 (stereo not drawn)	i
COCCN1C(=O)c2ccccc2C(C(=O)Nc2ccc3[nH]ccc3c2)C12CCCC2 (stereo not drawn)	11.2µM
Cc1cc(C[C@@H]2COC[C@@H]2NC(=O)c2ccc(-c3ccccc3Cl)o2)on1	i
O=C1CC(c2noc(-c3cc(F)cc(F)c3)n2)CN1C1CCCCC1 (stereo not drawn)	i
COc1ccc(O)c(CN2CCC(CO)(Cc3ccccc3Cl)CC2)c1	8.9µM
CC1=C[C@@H](CNC(=O)CC2(CC(=O)O)CCCC2)[C@H](C(C)C)C[C@H]1Cc1nc2ccc(C)cc2[nH]1	i
C[S+](=O)([O-])N1CCC2(CC1)C(=O)NN=C2C1CC1	i
Cc1ccccc1Cn1c(=O)n(Cc2ccco2)c(=O)c2oc3ccccc3c21	i
COc1ccc2[nH]c(C[C@@H]3C[C@@H](C(C)C)[C@H](CNC4CCN(C(C)=O)CC4)C=C3C)nc2n1	i
O=C(c1ccccc1Cl)N1CCCN(c2nc3ncccc3o2)CC1	i
COc1cc(Cl)ccc1OCc1nc2c(n1Cc1ccccc1)C(=O)N(Cc1ccccc1C#N)CCN2	i
Cc1noc(C)c1[S+](=O)([O-])N1CCC2CC(=O)NCCC2C1 (stereo not drawn)	i
O=C1[C@H]2CN(Cc3ccc(F)cc3Cl)C[C@H]2C(=O)N1CCN1CCc2ccccc2C1	3.98µM
SMILES	Pf Dd2 growth
Cc1nnc2n1CCC(N(C)C(=O)CCc1ccccc1)CC2 (stereo not drawn)	i
CCN(CC)Cc1cnc2c(C(=O)NCCc3c[nH]c4ccccc34)cnn2c1	8.9µM
Cc1ccccc1OCc1nc2ccccc2n1Cc1ccccc1Cl	i
N#Cc1cccc(C(=O)N2CCC3(CC2)NC(=O)N(Cc2ccccc2Cl)C3=O)c1	i
Cc1ccccc1-n1nc(C)c(CCC(=O)N(C)C(C)C)c1Oc1ccccc1F	6.31µM
Cc1ccc(S(=O)(=O)c2cn(C)c3cc(N4CCN(c5ccccc5)CC4)c(F)cc3c2=O)cc1	i
O=C(C1CC(=O)N(c2n[nH]c3cc(Br)ccc23)C1)N1CCSCC1 (stereo not drawn)	i
Cc1noc([C@@H]2CN(Cc3cc(F)cc(F)c3)C[C@H]2CO)n1	i
COc1ccc(-c2[nH]nc3ncc(-c4ccc(C)cc4)nc23)cc1F	13µM
Cc1ncc(CO)c2c1Oc1nc(-c3ccccc3Cl)nc(SCc3ccccc3F)c1C2	4.5µM
CCCn1c(C)cnc1CC1CCCN(S(=O)(=O)c2cc(OC)ccc2OC)C1 (stereo not drawn)	1.26µM
N#Cc1cccnc1N1CC[C@@H](N2CCC(O)CC2)[C@H](O)C1	i
CS(=O)(=O)NC1CCN(c2cc(C3CC(N)C3)nc(N)n2)CC1 (stereo not drawn)	i
COc1ccc(-c2cc(N3CCCC(NC(=O)Cc4cccs4)C3)n[nH]2)cc1 (stereo not drawn)	i
COc1ccc([C@H]2C[C@@H](O)[C@@H](O)[C@@H]2NCc2ccccc2)cc1	i
CCCN1C(=O)CN(C2CCCCC2)C(=O)C1c1ccc(OC)c(OC)c1 (stereo not drawn)	i
Cc1cnc(CCNC(=O)COc2ccccc2)n1C1CCC1	3.2µM
Cc1cnc(-c2ccccc2)n1C1CCCN(C(=O)c2ccnn2C)C1 (stereo not drawn)	i
CN1CCC(Oc2ncccc2C(=O)NCCc2ccccn2)CC1	i
CCc1ccc(Cn2nnc(C(=O)Nc3ccc(C)cc3)c2N)cc1	i
Cc1ccccc1NCc1nc2ccccc2n1CCOc1ccccc1	i[5.79 µM]
COc1ccc(-c2cc3ccc(O)c(CN4CCC(C)CC4)c3oc2=O)cc1	2.24µM
Cc1ccc(-n2c(C3CCN(C(=O)c4cccc(F)c4)CC3)n[nH]c2=O)cc1	i
C[C@@H](O)CNc1nccc(C2(c3ccccc3Cl)CCNCC2)n1	i
